# Test results reported in the supplement of paper PMC4466140.
# B1: unnamed (peptide)
# chain: GDHPKGPPPPPPPPD
# B2: unnamed (peptide)
# chain: TPEIPPPLPPKIMVH
# Target: CaNbp2
# Assay: SPOT peptide array binding signal intensity (averaged, normalized) (arbitrary units (background-subtracted, floor 0; scale differs between SH3 domains)); higher = stronger binding of the SH3 domain to the peptide
# How it was run: (§1)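 E. coli BL21(DE3) was used to express GST-fused SH3 domains from four yeast species, which were then purified on glutathione Sepharose. These were incubated at 10 μg/ml in TBS-based blocking buffer overnight at 4°C on cellulose membranes carrying synthetic 15-mer peptides, in which cysteines were replaced by serines. Binding signal is the replicate average of normalized, background-subtracted spot intensity, in arbitrary units that differ between domains.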
row,Binder,SPOT peptide array binding signal intensity
1,B1,≤ 0
2,B2,9

# Target: CaRvs167
# Assay: as above
# How it was run: as §1
row,Binder,SPOT peptide array binding signal intensity
1,B1,0.333
2,B2,29.8

# Target: CaRvs167-3
# Assay: as above
# How it was run: as §1
row,Binder,SPOT peptide array binding signal intensity
1,B1,1
2,B2,≤ 0

# Target: CaSho1
# Assay: as above
# How it was run: as §1
row,Binder,SPOT peptide array binding signal intensity
1,B1,≤ 0
2,B2,124

# Target: CaSla1-D1-D2
# Assay: as above
# How it was run: as §1
row,Binder,SPOT peptide array binding signal intensity
1,B1,≤ 0
2,B2,≤ 0

# Target: CaSla1-D3
# Assay: as above
# How it was run: as §1
row,Binder,SPOT peptide array binding signal intensity
1,B1,≤ 0
2,B2,≤ 0

# Target: ScAbp1
# Assay: as above
# How it was run: as §1
row,Binder,SPOT peptide array binding signal intensity
1,B1,≤ 0
2,B2,≤ 0

# Target: ScBbc1
# Assay: as above
# How it was run: as §1
row,Binder,SPOT peptide array binding signal intensity
1,B1,≤ 0
2,B2,≤ 0

# Target: ScBem1-D1
# Assay: as above
# How it was run: as §1
row,Binder,SPOT peptide array binding signal intensity
1,B1,≤ 0
2,B2,≤ 0

# Target: ScBzz1-D1
# Assay: as above
# How it was run: as §1
row,Binder,SPOT peptide array binding signal intensity
1,B1,1030
2,B2,≤ 0

# Target: ScBzz1-D2
# Assay: as above
# How it was run: as §1
row,Binder,SPOT peptide array binding signal intensity
1,B1,≤ 0
2,B2,11

# Target: ScCyk3
# Assay: as above
# How it was run: as §1
row,Binder,SPOT peptide array binding signal intensity
1,B1,≤ 0
2,B2,≤ 0

# Target: ScFus1
# Assay: as above
# How it was run: as §1
row,Binder,SPOT peptide array binding signal intensity
1,B1,≤ 0
2,B2,≤ 0

# Target: ScHof1
# Assay: as above
# How it was run: as §1
row,Binder,SPOT peptide array binding signal intensity
1,B1,≤ 0
2,B2,722

# Target: ScHse1
# Assay: as above
# How it was run: as §1
row,Binder,SPOT peptide array binding signal intensity
1,B1,16
2,B2,≤ 0

# Target: ScLsb1
# Assay: as above
# How it was run: as §1
row,Binder,SPOT peptide array binding signal intensity
1,B1,≤ 0
2,B2,109

# Target: ScLsb2
# Assay: as above
# How it was run: as §1
row,Binder,SPOT peptide array binding signal intensity
1,B1,≤ 0
2,B2,≤ 0

# Target: ScLsb3
# Assay: as above
# How it was run: as §1
row,Binder,SPOT peptide array binding signal intensity
1,B1,≤ 0
2,B2,6940

# Target: ScLsb4
# Assay: as above
# How it was run: as §1
row,Binder,SPOT peptide array binding signal intensity
1,B1,≤ 0
2,B2,376

# Target: ScMyo3
# Assay: as above
# How it was run: as §1
row,Binder,SPOT peptide array binding signal intensity
1,B1,1170
2,B2,611

# Target: ScMyo5
# Assay: as above
# How it was run: as §1
row,Binder,SPOT peptide array binding signal intensity
1,B1,1020
2,B2,380

# Target: ScNbp2
# Assay: as above
# How it was run: as §1
row,Binder,SPOT peptide array binding signal intensity
1,B1,3
2,B2,2

# Target: ScPex13
# Assay: as above
# How it was run: as §1
row,Binder,SPOT peptide array binding signal intensity
1,B1,7.63e-06
2,B2,1210

# Target: ScRvs167
# Assay: as above
# How it was run: as §1
row,Binder,SPOT peptide array binding signal intensity
1,B1,≤ 0
2,B2,525

# Target: ScSho1
# Assay: as above
# How it was run: as §1
row,Binder,SPOT peptide array binding signal intensity
1,B1,≤ 0
2,B2,1610

# Target: ScSla1-D1-D2
# Assay: as above
# How it was run: as §1
row,Binder,SPOT peptide array binding signal intensity
1,B1,≤ 0
2,B2,≤ 0

# Target: ScSla1-D3
# Assay: as above
# How it was run: as §1
row,Binder,SPOT peptide array binding signal intensity
1,B1,≤ 0
2,B2,≤ 0

# Target: SpAbp1-D1
# Assay: as above
# How it was run: as §1
row,Binder,SPOT peptide array binding signal intensity
1,B1,≤ 0
2,B2,≤ 0

# Target: SpBbc1
# Assay: as above
# How it was run: as §1
row,Binder,SPOT peptide array binding signal intensity
1,B1,≤ 0
2,B2,0.5

# Target: SpBzz1-D1
# Assay: as above
# How it was run: as §1
row,Binder,SPOT peptide array binding signal intensity
1,B1,67
2,B2,68

# Target: SpBzz1-D2
# Assay: as above
# How it was run: as §1
row,Binder,SPOT peptide array binding signal intensity
1,B1,2
2,B2,≤ 0

# Target: SpCyk3
# Assay: as above
# How it was run: as §1
row,Binder,SPOT peptide array binding signal intensity
1,B1,≤ 0
2,B2,≤ 0

# Target: SpHof1
# Assay: as above
# How it was run: as §1
row,Binder,SPOT peptide array binding signal intensity
1,B1,≤ 0
2,B2,≤ 0

# Target: SpHof1-2
# Assay: as above
# How it was run: as §1
row,Binder,SPOT peptide array binding signal intensity
1,B1,≤ 0
2,B2,0.5

# Target: SpHof1-3
# Assay: as above
# How it was run: as §1
row,Binder,SPOT peptide array binding signal intensity
1,B1,≤ 0
2,B2,≤ 0

# Target: SpHse1
# Assay: as above
# How it was run: as §1
row,Binder,SPOT peptide array binding signal intensity
1,B1,1
2,B2,148

# Target: SpLsb1
# Assay: as above
# How it was run: as §1
row,Binder,SPOT peptide array binding signal intensity
1,B1,≤ 0
2,B2,463

# Target: SpLsb4
# Assay: as above
# How it was run: as §1
row,Binder,SPOT peptide array binding signal intensity
1,B1,≤ 0
2,B2,852

# Target: SpMyo1
# Assay: as above
# How it was run: as §1
row,Binder,SPOT peptide array binding signal intensity
1,B1,1570
2,B2,723

# Target: SpNbp2
# Assay: as above
# How it was run: as §1
row,Binder,SPOT peptide array binding signal intensity
1,B1,18.5
2,B2,≤ 0

# Target: SpPex13
# Assay: as above
# How it was run: as §1
row,Binder,SPOT peptide array binding signal intensity
1,B1,≤ 0
2,B2,9

# Target: SpRvs167
# Assay: as above
# How it was run: as §1
row,Binder,SPOT peptide array binding signal intensity
1,B1,≤ 0
2,B2,1520

# Target: SpSla1-D1-D2
# Assay: as above
# How it was run: as §1
row,Binder,SPOT peptide array binding signal intensity
1,B1,≤ 0
2,B2,≤ 0

# Target: SpSla1-D3
# Assay: as above
# How it was run: as §1
row,Binder,SPOT peptide array binding signal intensity
1,B1,≤ 0
2,B2,≤ 0

# Target: AgAbp1
# Assay: as above
# How it was run: as §1
row,Binder,SPOT peptide array binding signal intensity
1,B2,≤ 0

# Target: AgBbc1
# Assay: as above
# How it was run: as §1
row,Binder,SPOT peptide array binding signal intensity
1,B2,≤ 0

# Target: AgBem1-D1
# Assay: as above
# How it was run: as §1
row,Binder,SPOT peptide array binding signal intensity
1,B2,≤ 0

# Target: AgBzz1-D1
# Assay: as above
# How it was run: as §1
row,Binder,SPOT peptide array binding signal intensity
1,B2,≤ 0

# Target: AgBzz1-D2
# Assay: as above
# How it was run: as §1
row,Binder,SPOT peptide array binding signal intensity
1,B2,4.5

# Target: AgCyk3
# Assay: as above
# How it was run: as §1
row,Binder,SPOT peptide array binding signal intensity
1,B2,≤ 0

# Target: AgFus1
# Assay: as above
# How it was run: as §1
row,Binder,SPOT peptide array binding signal intensity
1,B2,≤ 0

# Target: AgHof1
# Assay: as above
# How it was run: as §1
row,Binder,SPOT peptide array binding signal intensity
1,B2,631

# Target: AgHse1
# Assay: as above
# How it was run: as §1
row,Binder,SPOT peptide array binding signal intensity
1,B2,822

# Target: AgLsb1
# Assay: as above
# How it was run: as §1
row,Binder,SPOT peptide array binding signal intensity
1,B2,≤ 0

# Target: AgLsb4
# Assay: as above
# How it was run: as §1
row,Binder,SPOT peptide array binding signal intensity
1,B2,232

# Target: AgMyo5
# Assay: as above
# How it was run: as §1
row,Binder,SPOT peptide array binding signal intensity
1,B2,496

# Target: AgNbp2
# Assay: as above
# How it was run: as §1
row,Binder,SPOT peptide array binding signal intensity
1,B2,≤ 0

# Target: AgRvs167
# Assay: as above
# How it was run: as §1
row,Binder,SPOT peptide array binding signal intensity
1,B2,9.33

# Target: AgSho1
# Assay: as above
# How it was run: as §1
row,Binder,SPOT peptide array binding signal intensity
1,B2,66

# Target: AgSla1-D1-D2
# Assay: as above
# How it was run: as §1
row,Binder,SPOT peptide array binding signal intensity
1,B2,≤ 0

# Target: AgSla1-D3
# Assay: as above
# How it was run: as §1
row,Binder,SPOT peptide array binding signal intensity
1,B2,≤ 0

# Target: CaAbp1-D1
# Assay: as above
# How it was run: as §1
row,Binder,SPOT peptide array binding signal intensity
1,B2,6.5

# Target: CaAbp1-D2
# Assay: as above
# How it was run: as §1
row,Binder,SPOT peptide array binding signal intensity
1,B2,≤ 0

# Target: CaBbc1
# Assay: as above
# How it was run: as §1
row,Binder,SPOT peptide array binding signal intensity
1,B2,≤ 0

# Target: CaBem1-D1
# Assay: as above
# How it was run: as §1
row,Binder,SPOT peptide array binding signal intensity
1,B2,≤ 0

# Target: CaBzz1-D1
# Assay: as above
# How it was run: as §1
row,Binder,SPOT peptide array binding signal intensity
1,B2,≤ 0

# Target: CaBzz1-D2
# Assay: as above
# How it was run: as §1
row,Binder,SPOT peptide array binding signal intensity
1,B2,≤ 0

# Target: CaCyk3
# Assay: as above
# How it was run: as §1
row,Binder,SPOT peptide array binding signal intensity
1,B2,≤ 0

# Target: CaFus1
# Assay: as above
# How it was run: as §1
row,Binder,SPOT peptide array binding signal intensity
1,B2,74

# Target: CaHof1
# Assay: as above
# How it was run: as §1
row,Binder,SPOT peptide array binding signal intensity
1,B2,20.5

# Target: CaHse1
# Assay: as above
# How it was run: as §1
row,Binder,SPOT peptide array binding signal intensity
1,B2,3420

# Target: CaLsb1
# Assay: as above
# How it was run: as §1
row,Binder,SPOT peptide array binding signal intensity
1,B2,≤ 0

# Target: CaLsb4
# Assay: as above
# How it was run: as §1
row,Binder,SPOT peptide array binding signal intensity
1,B2,1090

# Target: CaMyo5
# Assay: as above
# How it was run: as §1
row,Binder,SPOT peptide array binding signal intensity
1,B2,25.5
